Drawing on PubChem BioAssay (EPA / NIEHS), this text covers AC50 and outcome for nine compounds.

Assay [1] in a line: ATG_PXRE_CIS: Attagene CIS-FACTORIAL HepG2 Assay for human Pregnane X Receptor Element (PXRE) (AID 2282957). Particulars: HepG2 Attagene CIS-FACTORIAL PXRE reporter, mRNA; actives raise or lower the signal. The procedure, abridged:
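Transfect HepG2 with MRTUs (cis promoter elements); dose chemical, incubate 24 h; isolate RNA, RT with oligo(dT), PCR, 6-FAM label, HpaI cut, CE. Gain/loss fit vs DMSO.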

Assay [2] can be described thus: ATG_RORE_CIS: Attagene CIS-FACTORIAL HepG2 Assay for human RAR-related Orphan Receptor Element (RORE) (AID 2282959). Particulars: HepG2 Attagene cis-factorial RORE reporter, mRNA; actives raise or lower the signal. In a few lines:
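Cells were HepG2 carrying transfected cis-regulated reporter constructs, dosed for 24 hours. Total RNA was reverse-transcribed and reporter cDNA amplified, fluorescently labeled and sized by capillary electrophoresis. Activity was fitted bidirectionally relative to DMSO.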

Assay [3] is described as follows: ATG_Sox_CIS: Attagene CIS-FACTORIAL HepG2 Assay for human SRY-box transcription factor (SOX) (AID 2282960). Particulars: HepG2 Attagene cis-factorial SOX reporter, mRNA; actives raise or lower the signal. The procedure, abridged: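 Transient MRTU transfection of HepG2; 24 h compound incubation; TriZol RNA, oligo(dT) RT, PCR, 6-FAM primer extension, HpaI cut, CE. Bidirectional fit, DMSO = baseline.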

Assay [4] in a line: ATG_SREBP_CIS: Attagene CIS-FACTORIAL HepG2 Assay for human Sterol Regulatory Element Binding (SREBP) (AID 2282962). Particulars: HepG2 Attagene cis-factorial SREBP reporter, mRNA; actives raise or lower the signal. In a few lines: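 mRNA induction of transfected cis-promoter reporters in HepG2 cells, 24 h post-dose. Detection: RT-PCR with 6-FAM-labelled products, HpaI digest, capillary electrophoresis. DMSO served as negative control and baseline.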

Assay [5] concerns the target Signal transducer and activator of transcription 3 (Homo sapiens) (UniProt P40763). The assay is described as follows: ATG_STAT3_CIS: Attagene CIS-FACTORIAL HepG2 Assay for human Signal Transducer and Activator of Transcription 3 (STAT3) (AID 2282963). Particulars: HepG2, Attagene cis-factorial STAT3 reporter transcription; actives raise or lower the signal. The procedure, abridged: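 HepG2 cells transiently transfected with cis-element-driven multiple reporter transcription units; after 24 h chemical exposure, reporter mRNA measured by RT-PCR, 6-FAM primer-extension labelling, HpaI digestion and capillary electrophoresis. Bidirectional fitting versus DMSO baseline.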

The nature of assay [6]: ATG_TA_CIS: Attagene CIS-FACTORIAL HepG2 Assay for human TA Basal Promoter (AID 2282964). Particulars: HepG2 Attagene CIS-factorial TA basal promoter reporter; actives raise or lower the signal. The procedure, abridged: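 Background-control readout: TA basal promoter reporter mRNA, fitted in both directions relative to DMSO. Measured by RT-PCR and capillary electrophoresis 24 hours after treating HepG2 human liver cells transiently carrying multiplexed cis-regulated reporter constructs.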

Assay [7] in a line: ATG_TCF_b_cat_CIS: Attagene CIS-FACTORIAL HepG2 Assay for human T-Cell-Factor with beta-catenin (TCF/b-cat) (AID 2282965). Particulars: HepG2 TCF/beta-catenin cis-reporter transcription, actives raise or lower the signal. In a few lines: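 Using capillary electrophoresis as the read-out, labelled reporter cDNA fragments from transiently transfected HepG2 were sized and quantified. Exposure lasted 24 hours; activity in either direction was referenced to DMSO.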

Assay [8] is described as follows: ATG_TAL_CIS: Attagene CIS-FACTORIAL HepG2 Assay for human TAL Basal Promoter (AID 2282966).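 Further: background control endpoint measuring basal TAL promoter reporter mRNA not a specific factor.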 Particulars: HepG2 Attagene cis-factorial TAL promoter reporter; actives raise or lower the signal. The procedure, abridged:
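Fluorescence of labelled reporter cDNA fragments, resolved by capillary electrophoresis, gave the readout. Human HepG2 liver cells carried transiently transfected cis-element reporter units and were treated for 24 hours; activity was fitted bidirectionally against DMSO.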

Assay [9] is described as follows: ATG_VDRE_CIS: Attagene CIS-FACTORIAL HepG2 Assay for human Vitamin D Receptor Element (VDRE) (AID 2282968). Particulars: HepG2 VDRE cis-reporter transcription, actives raise or lower the signal. In a few lines:
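HepG2 cells transiently transfected with cis-element reporter units, dosed 24 h; reporter mRNA measured by RT-PCR, 6-FAM labeling, HpaI digestion and capillary electrophoresis. Activity fitted bidirectionally against DMSO baseline.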

The target of assay [10] is Nuclear receptor subfamily 1 group I member 3 (Homo sapiens) (UniProt Q14994). The assay can be described thus: ATG_CAR_TRANS: Attagene TRANS-FACTORIAL HepG2 Assay for human Constitutive Androstane Receptor (CAR) (AID 2282969; active means hit-call score of the fitted dose curve at least 0.9, where 1 is the maximum;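 further: activators raise reporter mRNA above DMSO so AC50 marks induction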). Particulars: HepG2 Attagene TRANS-FACTORIAL CAR reporter. The procedure, abridged: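 HepG2 cells transiently transfected with multiplexed GAL4-UAS reporter units expressing chimeric NR-Gal4 proteins; compound exposure 24 h. Reporter mRNA measured by RT-PCR, 6-FAM labelling, HpaI digestion and capillary electrophoresis; gain-of-signal fitted against DMSO baseline.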

For assay [11], the target named is Estrogen receptor (Homo sapiens) (UniProt P03372). The assay can be described thus: ATG_ERa_TRANS: Attagene TRANS-FACTORIAL HepG2 Assay for human Estrogen Receptor alpha (ERa) (AID 2282970; active means hit-call score of the fitted dose curve at least 0.9, where 1 is the maximum). Particulars: HepG2 Attagene TRANS ERa GAL4 reporter, mRNA. In a few lines: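 Human liver HepG2, transient transfection of multiple GAL4-UAS reporter units; TRANS format (exogenous NR-Gal4 chimera). 24 h dosing. Readout: reporter mRNA, RT-PCR, 6-FAM primer extension, HpaI digest, capillary electrophoresis. Positive direction vs DMSO.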

In assay [12] the target is X-box-binding protein 1 (Homo sapiens) (UniProt P17861). The assay is described as follows: ATG_Xbp1_CIS: Attagene CIS-FACTORIAL HepG2 Assay for human X-box Binding Protein 1 (XBP1) (AID 2282972). Particulars: HepG2 XBP1 cis-element reporter, Attagene multiplex; actives raise or lower the signal. The procedure, abridged:
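Fluorescence-labelled cDNA fragments from reporter transcripts, separated by capillary electrophoresis, give the signal. Source: HepG2 cells transfected with promoter-driven reporter units, harvested 24 h post-dose. DMSO served as reference for bidirectional curve fitting.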

The nature of assay [13]: ATG_M_19_TRANS: Attagene TRANS-FACTORIAL HepG2 Assay for M19 Transcription Factor (Internal Marker) (AID 2282974; active means hit-call score of the fitted dose curve at least 0.9, where 1 is the maximum). Particulars: HepG2 Attagene TRANS-FACTORIAL M19 internal marker reporter. In a few lines: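 Cells: human HepG2, transiently transfected with multiplexed reporter transcription units. Exposure: 24 h. Detection: RT-PCR of reporter mRNA with capillary electrophoresis. Analysis: gain-of-signal vs DMSO.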

The nature of assay [14]: ATG_GAL4_TRANS: Attagene TRANS-FACTORIAL HepG2 Assay for GAL4 (Internal Marker) (AID 2282976; active means hit-call score of the fitted dose curve at least 0.9, where 1 is the maximum). Particulars: HepG2 Attagene TRANS GAL4 internal marker reporter. The procedure, abridged:
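First, HepG2 cells were transfected with reporter units under GAL4-UAS control. Next, they were treated with chemical for 24 h. Finally, RNA was reverse-transcribed, PCR-amplified, FAM-labelled and resolved by capillary electrophoresis, with induction scored against DMSO.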

Assay [15] can be described thus: ATG_PPRE_CIS: Attagene CIS-FACTORIAL HepG2 Assay for human Peroxisome Proliferator-activated Response Element (PPRE) (AID 2282958). Particulars: HepG2 PPRE cis-element reporter, Attagene transcription factor profiling; actives raise or lower the signal. In a few lines: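 Cells are first transfected transiently with the multiplexed reporter library, then dosed for 24 h. Total RNA is reverse-transcribed, amplified, fluorescently end-labeled and HpaI-cut before capillary electrophoresis; activity is fitted bidirectionally against DMSO controls.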

Assay [16] has as its target Transcription factor Sp1 (Homo sapiens) (UniProt P08047). The assay is described as follows: ATG_Sp1_CIS: Attagene CIS-FACTORIAL HepG2 Assay for human Specificity Protein 1 (Sp1) (AID 2282961). Particulars: HepG2 Sp1 cis-reporter transcription, actives raise or lower the signal. The procedure, abridged:
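Endogenous Sp1 activity was gauged in human liver HepG2 cells bearing transfected reporter units under a cis-regulating promoter. After 24 h dosing, reporter mRNA was quantified by RT-PCR with capillary electrophoresis, and activity fitted bidirectionally versus DMSO.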

Assay [17] is described as follows: ATG_TGFb_CIS: Attagene CIS-FACTORIAL HepG2 Assay for human Transforming Growth Factor (TGF) (AID 2282967). Particulars: HepG2 Attagene CIS TGFb reporter, mRNA transcription; actives raise or lower the signal. The procedure, abridged: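 Endogenous TGFB1-linked transcription factor activity read as reporter mRNA via RT-PCR and capillary electrophoresis, 24 h after dosing transiently transfected HepG2 cells. Gain or loss of signal fitted relative to DMSO.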

Assay [18] deals with Estrogen-related receptor gamma (Homo sapiens) (UniProt P62508). The assay can be described thus: ATG_ERRg_TRANS: Attagene TRANS-FACTORIAL HepG2 Assay for human Estrogen-Related Receptor gamma (ERRg) (AID 2282977; active means hit-call score of the fitted dose curve at least 0.9, where 1 is the maximum;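 further: hits increase reporter signal over DMSO so potencies reflect activators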). Particulars: HepG2 Attagene TRANS reporter, ERRg transactivation. In a few lines: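 Transient HepG2 transfectants, 24 h compound exposure, GAL4-UAS reporter mRNA by RT-PCR/6-FAM labelling/capillary electrophoresis; positive direction vs DMSO.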

Assay [19] has as its target Steroid hormone receptor ERR1 (Homo sapiens) (UniProt P11474). The assay is described as follows: ATG_ERRa_TRANS: Attagene TRANS-FACTORIAL HepG2 Assay for human Estrogen-Related Receptor alpha (ERRa) (AID 2282971; active means hit-call score of the fitted dose curve at least 0.9, where 1 is the maximum). Particulars: HepG2 Attagene TRANS reporter, ERRa transactivation. In a few lines:
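Reporter transcript induction was quantified by RT-PCR and capillary electrophoresis of FAM-labelled, HpaI-cut products after 24 h treatment of HepG2 cells carrying transiently transfected GAL4-UAS reporter units and an exogenous ERRa-Gal4 fusion; activity scored as increase over DMSO.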

Each structure is given as a SMILES string. Records with an inconclusive call do not appear. Calls of active or inactive are those of the source. How the source made its calls, unless noted: active means hit-call score of the fitted dose curve at least 0.9, where 1 is the maximum; inactive means score below 0.9.

Chain of Estrogen receptor (Homo sapiens) (P03372 whole entry, looked up, the tested form may be a part): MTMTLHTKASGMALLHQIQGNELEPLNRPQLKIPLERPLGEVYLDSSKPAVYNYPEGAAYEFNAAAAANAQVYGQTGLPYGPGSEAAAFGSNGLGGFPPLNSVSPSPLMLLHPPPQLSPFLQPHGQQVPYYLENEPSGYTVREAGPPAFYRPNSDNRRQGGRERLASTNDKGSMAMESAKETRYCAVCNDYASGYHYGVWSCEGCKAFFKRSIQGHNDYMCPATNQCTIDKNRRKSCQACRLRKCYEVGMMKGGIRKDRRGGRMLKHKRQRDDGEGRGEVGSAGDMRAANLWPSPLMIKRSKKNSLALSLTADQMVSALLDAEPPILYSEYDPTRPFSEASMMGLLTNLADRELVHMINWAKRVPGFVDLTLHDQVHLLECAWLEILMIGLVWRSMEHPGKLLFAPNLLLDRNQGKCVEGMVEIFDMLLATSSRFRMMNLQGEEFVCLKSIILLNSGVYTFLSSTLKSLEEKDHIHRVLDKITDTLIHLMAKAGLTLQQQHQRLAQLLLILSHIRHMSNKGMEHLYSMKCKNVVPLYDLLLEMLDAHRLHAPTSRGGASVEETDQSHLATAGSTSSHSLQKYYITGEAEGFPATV
Chain of Signal transducer and activator of transcription 3 (Homo sapiens) (P40763 whole entry, looked up): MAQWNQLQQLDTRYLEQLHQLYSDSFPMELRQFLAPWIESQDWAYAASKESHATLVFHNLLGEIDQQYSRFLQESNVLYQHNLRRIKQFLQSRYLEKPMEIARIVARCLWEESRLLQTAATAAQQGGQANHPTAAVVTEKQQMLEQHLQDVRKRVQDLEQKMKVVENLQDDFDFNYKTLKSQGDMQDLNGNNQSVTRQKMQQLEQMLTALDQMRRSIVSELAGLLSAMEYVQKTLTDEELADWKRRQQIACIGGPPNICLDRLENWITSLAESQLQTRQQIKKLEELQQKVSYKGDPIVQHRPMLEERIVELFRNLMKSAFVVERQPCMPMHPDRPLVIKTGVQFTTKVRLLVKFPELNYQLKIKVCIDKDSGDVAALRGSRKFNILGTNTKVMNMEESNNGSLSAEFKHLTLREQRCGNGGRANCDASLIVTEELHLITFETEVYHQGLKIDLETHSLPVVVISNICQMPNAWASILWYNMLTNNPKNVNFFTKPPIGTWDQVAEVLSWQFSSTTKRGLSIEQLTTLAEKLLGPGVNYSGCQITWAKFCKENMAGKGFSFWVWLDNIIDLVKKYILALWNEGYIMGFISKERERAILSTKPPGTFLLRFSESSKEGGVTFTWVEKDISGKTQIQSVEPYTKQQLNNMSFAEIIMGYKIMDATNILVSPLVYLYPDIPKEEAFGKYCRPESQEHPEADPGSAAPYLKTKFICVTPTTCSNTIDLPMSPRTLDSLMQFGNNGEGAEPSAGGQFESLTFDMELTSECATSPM
Chain of Nuclear receptor subfamily 1 group I member 3 (Homo sapiens) (Q14994 whole entry, looked up, the tested form may be a part): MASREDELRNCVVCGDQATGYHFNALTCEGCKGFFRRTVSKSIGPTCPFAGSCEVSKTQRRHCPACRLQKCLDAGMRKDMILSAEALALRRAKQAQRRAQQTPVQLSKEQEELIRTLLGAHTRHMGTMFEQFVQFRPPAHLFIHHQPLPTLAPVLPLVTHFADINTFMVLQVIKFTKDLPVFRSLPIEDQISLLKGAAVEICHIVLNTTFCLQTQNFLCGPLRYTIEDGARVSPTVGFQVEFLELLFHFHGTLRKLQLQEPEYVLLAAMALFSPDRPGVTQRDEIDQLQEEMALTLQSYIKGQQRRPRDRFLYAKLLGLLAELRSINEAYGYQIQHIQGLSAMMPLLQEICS
Chain of Transcription factor Sp1 (Homo sapiens) (P08047 whole entry, looked up): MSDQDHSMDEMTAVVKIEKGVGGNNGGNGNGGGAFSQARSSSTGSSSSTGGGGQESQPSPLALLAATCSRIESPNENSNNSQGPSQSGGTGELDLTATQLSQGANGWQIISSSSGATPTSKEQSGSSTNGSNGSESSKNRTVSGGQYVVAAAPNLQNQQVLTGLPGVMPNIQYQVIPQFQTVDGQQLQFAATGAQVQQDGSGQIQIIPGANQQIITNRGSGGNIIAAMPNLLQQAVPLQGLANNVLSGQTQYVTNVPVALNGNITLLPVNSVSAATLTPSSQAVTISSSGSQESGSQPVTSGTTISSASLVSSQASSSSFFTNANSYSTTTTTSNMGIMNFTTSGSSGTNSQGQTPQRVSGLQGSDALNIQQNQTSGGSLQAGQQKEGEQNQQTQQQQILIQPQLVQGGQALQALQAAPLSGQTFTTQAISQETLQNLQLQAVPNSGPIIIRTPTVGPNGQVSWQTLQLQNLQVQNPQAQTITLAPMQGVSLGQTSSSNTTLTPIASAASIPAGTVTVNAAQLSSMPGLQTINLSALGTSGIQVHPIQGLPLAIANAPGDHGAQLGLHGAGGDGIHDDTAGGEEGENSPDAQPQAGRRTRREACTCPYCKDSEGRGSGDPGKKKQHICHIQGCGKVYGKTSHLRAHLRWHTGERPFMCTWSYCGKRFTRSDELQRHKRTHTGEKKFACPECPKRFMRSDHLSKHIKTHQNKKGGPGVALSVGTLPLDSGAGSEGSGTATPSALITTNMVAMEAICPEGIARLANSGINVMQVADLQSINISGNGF
Chain of X-box-binding protein 1 (Homo sapiens) (P17861 whole entry, looked up, the tested form may be a part): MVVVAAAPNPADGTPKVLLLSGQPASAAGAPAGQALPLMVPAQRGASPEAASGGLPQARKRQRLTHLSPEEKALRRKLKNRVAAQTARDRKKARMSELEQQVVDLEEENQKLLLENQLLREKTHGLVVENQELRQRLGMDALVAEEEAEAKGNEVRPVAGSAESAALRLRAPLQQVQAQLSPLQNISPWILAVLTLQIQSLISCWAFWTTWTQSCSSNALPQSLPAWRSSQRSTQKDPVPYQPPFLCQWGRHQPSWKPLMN
Chain of Estrogen-related receptor gamma (Homo sapiens) (P62508 whole entry, looked up, the tested form may be a part): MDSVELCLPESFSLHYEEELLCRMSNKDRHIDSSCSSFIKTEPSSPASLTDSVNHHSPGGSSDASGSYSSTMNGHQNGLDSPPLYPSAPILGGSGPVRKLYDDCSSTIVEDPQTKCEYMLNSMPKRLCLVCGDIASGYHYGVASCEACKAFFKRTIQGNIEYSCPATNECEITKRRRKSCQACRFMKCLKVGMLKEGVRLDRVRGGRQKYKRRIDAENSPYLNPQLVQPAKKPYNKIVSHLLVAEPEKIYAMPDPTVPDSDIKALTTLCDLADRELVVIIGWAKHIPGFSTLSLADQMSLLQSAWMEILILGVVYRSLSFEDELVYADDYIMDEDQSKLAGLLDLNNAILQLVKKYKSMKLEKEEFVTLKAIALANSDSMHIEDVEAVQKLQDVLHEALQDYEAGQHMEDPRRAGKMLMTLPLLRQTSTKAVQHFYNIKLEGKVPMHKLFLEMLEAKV
Chain of Steroid hormone receptor ERR1 (Homo sapiens) (P11474 whole entry, looked up, the tested form may be a part): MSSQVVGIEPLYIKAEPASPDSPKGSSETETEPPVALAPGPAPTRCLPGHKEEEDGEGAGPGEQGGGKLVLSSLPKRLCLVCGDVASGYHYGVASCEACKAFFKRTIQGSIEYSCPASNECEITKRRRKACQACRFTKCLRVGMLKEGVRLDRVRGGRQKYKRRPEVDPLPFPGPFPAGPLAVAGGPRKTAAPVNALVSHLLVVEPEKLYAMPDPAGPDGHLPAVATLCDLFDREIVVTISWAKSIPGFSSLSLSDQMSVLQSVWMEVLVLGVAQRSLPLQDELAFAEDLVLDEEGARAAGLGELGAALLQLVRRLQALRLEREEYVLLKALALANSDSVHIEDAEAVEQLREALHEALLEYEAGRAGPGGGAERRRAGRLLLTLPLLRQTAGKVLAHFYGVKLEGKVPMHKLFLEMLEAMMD

Turning to `CC1OC1C1CCC2(C)OC2C1` (stereo not drawn), the AC50 in assay [1] is 36.7 µM (active). Besides, the call in [2], in assay [3], in [4], in assay [5], in [6] and in [7] was inactive. For the same compound, the compound was classed as inactive in assay [8], in assay [9], in [10], in assay [11], in assay [12] and in [13]. Also, the call in [14] was inactive.
With `O=C(O)CC(C(=O)O)C(CC(=O)O)C(=O)O` (stereo not drawn), the call in assay [1], in [15], in assay [3], in [16], in assay [5] and in assay [6] was inactive. For the same compound, the outcome in assay [7], in assay [8], in [17], in assay [9], in assay [12] and in assay [13] was inactive.
For the compound `CNC(=S)NN`, the result in [1], in [15], in [2], in assay [3], in assay [16] and in assay [4] was inactive. Further, the compound was classed as inactive in [5], in assay [6], in [7], in [8], in [17] and in [9]. Moreover, the compound was called inactive in [11], in assay [12], in [13], in [14] and in assay [18].
Turning to `C=CC=CC=CCCCCC`, the concentration at half-maximal activity (AC50) in assay [1] was 6.94 µM (active). Also, the compound was classed as inactive in [15], in [2], in assay [3], in assay [16], in assay [4] and in assay [5]. Further, the call in [6], in assay [7], in [8], in [17], in assay [9] and in assay [11] was inactive. In addition, the compound was classed as inactive in assay [19] and in assay [12].
As for `O=S(=O)(Oc1ccc(Cl)cc1Cl)c1ccccc1`, the AC50 was 2.2 µM (active) in assay [1], 63.4 µM (active) in assay [17], 6.51 µM (active) in assay [9] and 5.33 µM (active) in assay [11]. For the same compound, the compound was called inactive in assay [15], in [2], in assay [3], in [16], in assay [4] and in assay [5]. The result in assay [6], in assay [7], in assay [8], in [10], in [12] and in assay [18] was inactive.
As for `O=C(Nc1cccc(C(F)(F)F)c1)c1cc(Br)cc(Br)c1O`, the result in assay [1], in assay [15], in assay [17] and in assay [14] was inactive. Further, the concentration at half-maximal activity (AC50) in assay [2] is 2.29 µM (active); in [3], 79.3 µM (active); in assay [16], 100 µM (active); in assay [4] it was 21.5 µM (active); in [6] it was 43.9 µM (active); in assay [7], 128 µM (active). Moreover, the values for the AC50 in [8] and in [12] were 145 µM (active) and 26.4 µM (active), respectively.
For `CC1=NC(C)OC1C` (stereo not drawn), the results for the AC50 in [1], in [7] and in assay [9] were 7.08 µM (active), 100 µM (active) and 9.63 µM (active), respectively. Also, the compound was called inactive in [2], in [3], in assay [16], in [4], in assay [5] and in assay [6]. For the same compound, the call in assay [8], in assay [17], in [12], in [13] and in assay [14] was inactive.
As to `CCc1ccc2c(c1)C(=O)c1ccccc1C2=O`, the AC50 was 3.01 µM (active) in [1], 11.6 µM (active) in [9] and 4.61 µM (active) in assay [11]. The result in assay [2], in assay [3], in assay [16], in [4], in assay [5] and in [6] was inactive. Also, the compound was called inactive in assay [7], in assay [8], in assay [10] and in [12].
`Cc1ccccc1C`: the AC50 in assay [1] was 36.5 µM (active). The compound was classed as inactive in assay [15], in assay [2], in assay [3], in assay [16], in assay [4] and in assay [5]. The compound was called inactive in assay [6], in assay [7], in assay [8], in assay [17], in [9] and in assay [12]. The result in assay [14] and in assay [18] was inactive.
